Assay outcomes: PubChem BioAssay, several laboratories
Sampled rows, rich in hits. Any-hit rate of the full collection: about 1.4%.
RN4220 kill: kills Staphylococcus aureus RN4220; S. aureus RN4220 growth, OD600, 16 h; inhibition, % (no concentration beside the values); 0.33% of 330,000 active; in the data active means inhibition above about 85%
PfHsp40 rescue: rescue of PfHsp40-mediated yeast toxicity | 0.68% of 340,000 active | S. cerevisiae expressing PfHsp40, growth rescue, ATP luminescence | growth rescue, % at 12.5 µM; in the data active means growth rescue above about 28%, passing the limit was not always enough;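 further: yeast W303a lacking pdr1 and pdr3 grown in galactose medium; growth measured after three days at 30 °C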
ugtP null kill: growth inhibition of S. aureus ugtP deletion strain; S. aureus RN4220 ugtP deletion, OD600 growth, 16 h; growth inhibition, % (no concentration beside the values); 0.54% of 330,000 active; AID 1259309; in the data active means growth inhibition above about 68%
BJeLR lethal: BJeLR cell viability loss | AID 1554 | BJeLR (HRASV12) viability, CellTiter-Glo ATP luminescence, 48 h | inhibition, % (no concentration beside the values) | 0.17% of 300,000 active; in the data active means inhibition above about 50%
PrP 5UTR inh: inhibition of PrP 5' UTR reporter expression; cell-based PrP 5' UTR mRNA reporter, plate reader; inhibition, % (concentration not given with the values); 0.35% of 340,000 active; AID 488862; in the data active means inhibition above about 52%
Y pestis TopoI: blocks Yersinia pestis topoisomerase I activity | 0.064% of 360,000 active | Y. pestis Topo-I cleavage product accumulation, plate reader | activity, % at 10 µM; in the data active means activity above about 50%, passing the limit was not always enough
Numbers stand for hits; ! = not confirmed by another sample.

`O=C(c1ccccc1)N1C(=O)C(c2ccccc2)Oc2ccccc21` (stereo not drawn) gave RN4220 kill inactive, PfHsp40 rescue 234, ugtP null kill inactive, BJeLR lethal inactive, PrP 5UTR inh inactive and Y pestis TopoI inactive.
`CCCCCCn1c(=O)c(C(=O)NN=Cc2cccc(F)c2)c(O)c2ccccc21` gave RN4220 kill inactive and ugtP null kill 100.0.
CCCCCCCCCCCCN1CC(=CC(=O)OCC)c2ccccc2S1(=O)=O was read as RN4220 kill inactive and ugtP null kill inactive.
Cc1onc(-c2ccccc2)c1C(=O)NC(=S)NNC(=O)c1ccco1 was read as RN4220 kill inactive, PfHsp40 rescue 50.4, ugtP null kill inactive, BJeLR lethal inactive, PrP 5UTR inh inactive and Y pestis TopoI inactive.
For C=CCOc1ccc(/C=C2\SC(=S)N(NS(=O)(=O)c3ccc(C)cc3)C2=O)cc1 the results were RN4220 kill inactive, PfHsp40 rescue inactive, ugtP null kill 87.6, BJeLR lethal inactive, PrP 5UTR inh inactive and Y pestis TopoI inactive.
`COc1cc(C=Nn2cnc3scc(-c4cccs4)c3c2=O)cc(OC)c1OC` gave RN4220 kill inactive and ugtP null kill inactive.
Cc1ccc(-c2csc3ncnc(N4CCN(S(=O)(=O)c5cccs5)CC4)c23)cc1 was read as RN4220 kill 97, PfHsp40 rescue 122, ugtP null kill 98, PrP 5UTR inh inactive and Y pestis TopoI inactive.
`CCCOc1ccccc1NC(=Nc1nc(C)cc(C)n1)NC(=O)Nc1ccc(Cl)cc1` gave RN4220 kill inactive and ugtP null kill inactive.
COc1ccc(C(CNC(=O)C(CCSC)NC(=O)c2ccccc2Cl)N2CCCC2)cc1 (stereo not drawn) was read as RN4220 kill inactive, PfHsp40 rescue inactive, ugtP null kill inactive, PrP 5UTR inh inactive and Y pestis TopoI inactive.
Screening O=C(C=Cc1ccc(Cl)cc1)c1ccc([N+](=O)[O-])o1 returned RN4220 kill inactive and ugtP null kill 99.1.
COc1cc(C2c3cc4c(cc3C(O)C3COC(=O)C23)OCO4)cc(OC)c1O[Si](C)(C)C(C)(C)C (stereo not drawn) was read as RN4220 kill inactive and ugtP null kill inactive.
Cc1cc([N+](=O)[O-])ccc1NC(=O)C=Cc1cccs1 was read as RN4220 kill inactive and ugtP null kill inactive.
Screening Cc1ccc(S(=O)(=O)N2CC(C(=O)O)=CCC2c2ccc3c(c2)OCO3)cc1 (stereo not drawn) returned RN4220 kill inactive and ugtP null kill inactive.
For CCCCCCCCC(=O)NNC(=O)c1c(O)c2ccccc2n(CCC)c1=O the results were RN4220 kill 98.1, PfHsp40 rescue inactive, ugtP null kill 98.0, BJeLR lethal inactive, PrP 5UTR inh inactive and Y pestis TopoI inactive.
`CCn1c(COc2cccc3ccccc23)nnc1SCC(=O)OC1CCCCC1` gave RN4220 kill 99, PfHsp40 rescue inactive, ugtP null kill 99, BJeLR lethal inactive, PrP 5UTR inh inactive and Y pestis TopoI inactive.
O=C(COC(=O)CCC1CCCC1)Nc1ccccc1Sc1ccccc1 was read as RN4220 kill inactive, PfHsp40 rescue inactive, ugtP null kill inactive, BJeLR lethal inactive, PrP 5UTR inh inactive and Y pestis TopoI 64.
Screening COc1cc(C=NNC(=O)c2cc(-c3c(C)nn(-c4ccccc4)c3C)n[nH]2)ccc1O returned RN4220 kill inactive and ugtP null kill 95.
For COc1ccc(/C=C/C(=O)c2ccc([N+](=O)[O-])o2)cc1OC the results were BJeLR lethal 69.8.
For O=C1CCCCc2cc(O)c(O)cc21 the results were Y pestis TopoI inactive.
For O=[N+]([O-])c1ccc(C=Nc2cccc3ccccc23)s1 the results were RN4220 kill 98.0, PfHsp40 rescue inactive, ugtP null kill 97.4, BJeLR lethal inactive, PrP 5UTR inh inactive and Y pestis TopoI inactive.
`O=C(NCc1ccccc1)C1=C[C@@H](C2CC2)C[C@@H](OCc2ccc(CO)cc2)O1` gave PfHsp40 rescue 54.5, BJeLR lethal inactive, PrP 5UTR inh inactive and Y pestis TopoI inactive.
`CC(=O)Nc1ccc(S(=O)(=O)c2ccc([N+](=O)[O-])cc2)cc1` gave RN4220 kill 97.1, PfHsp40 rescue inactive, ugtP null kill inactive, BJeLR lethal inactive, PrP 5UTR inh inactive and Y pestis TopoI inactive.
`CCN1C(=O)CSC1=NS(=O)(=O)c1ccccc1` gave RN4220 kill inactive and ugtP null kill inactive.
CCOc1ccc(Oc2ccc(S(=O)(=O)N3CCOCC3)cc2NC(=O)C2=COCCO2)cc1 was read as RN4220 kill inactive, PfHsp40 rescue inactive, ugtP null kill inactive, BJeLR lethal inactive, PrP 5UTR inh inactive and Y pestis TopoI 62.0.
`Cc1ccc(S(=O)(=O)NN2C(=O)/C(=C/c3ccc(F)cc3)SC2=S)cc1` gave RN4220 kill 84.9, PfHsp40 rescue inactive, ugtP null kill 88.9, BJeLR lethal inactive, PrP 5UTR inh inactive and Y pestis TopoI inactive.
COc1cccc(-n2nc(C#N)c(Cl)cc2=O)c1 was read as RN4220 kill inactive, PfHsp40 rescue 52, ugtP null kill inactive, BJeLR lethal inactive, PrP 5UTR inh inactive and Y pestis TopoI inactive.
COc1cc(/C=C/[N+](=O)[O-])ccc1O was read as PfHsp40 rescue inactive, BJeLR lethal 72.5, PrP 5UTR inh inactive and Y pestis TopoI inactive.
`CCn1cc(/C=N\NC(=O)c2ccc3c(c2)c(C)c(C)n3Cc2ccccc2)c(C)n1` gave PfHsp40 rescue 72, BJeLR lethal inactive, PrP 5UTR inh inactive and Y pestis TopoI inactive.
Screening CC(=O)c1ccc(N=Nc2ccc(C)cc2)cc1 returned RN4220 kill inactive, PfHsp40 rescue inactive, ugtP null kill inactive, BJeLR lethal inactive, PrP 5UTR inh inactive and Y pestis TopoI inactive.
For CCCCN1CC(=O)N2C3c4ccccc4OCC3C(C(=O)OCC)[C@]2(C)C1=O (stereo partly drawn) the results were RN4220 kill inactive and ugtP null kill inactive.
For CCNC(=O)C1CCCN(C(=O)c2ccc(-c3ccccc3)cc2)CC1 (stereo not drawn) the results were Y pestis TopoI inactive.
Screening CC(C)OC(=O)c1cc2c(=O)[nH]c(C(Cl)(Cl)Cl)nc2o1 returned RN4220 kill 91.9, PfHsp40 rescue inactive, ugtP null kill 86.7, BJeLR lethal inactive, PrP 5UTR inh inactive and Y pestis TopoI inactive.
